Cycloheximide cs: Cycloheximide Counterscreen for Small Molecule Inhibitors of Shiga Toxin; cell reporter, cycloheximide protein synthesis inhibition counterscreen; max response, %; 12% of 300,000 active; in the data active means max response mostly above about 13%, no sharp cut-off; inactive means mostly below about 14%; further: read at 38.3 µM for the half of the compounds with a filed dose; 0% is about no effect
LmPK inh: qHTS Assay for Inhibitors of Leishmania Mexicana Pyruvate Kinase (LmPK); AID 1721, 2009; 0.37% of 290,000 active; purified LmPK, Kinase-Glo ATP luminescence, 1 h; Potency, µM (titrated, usually from 57.5 µM), without a hit: at the top dose activity change, negative = inhibition, hits mostly inhibitors; further: potency means the concentration at half of the fitted maximal effect; on the % scale 0 is the no-effect control and ±100 the full control effect
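Purified LmPK (0.1 nM) converted ADP (0.1 mM) to ATP with PEP (0.5 mM) in imidazole buffer pH 7.2 with KCl and MgCl2, 1 h at room temperature. ATP was read by Kinase-Glo luminescence; data normalized to uninhibited and no-enzyme controls.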
Shiga inhibitor: A qHTS for Small Molecule Inhibitors of Shiga Toxin. Vero cells, Shiga toxin protein synthesis inhibition reporter. inhibition, % at 38.7 µM. 9.2% of 290,000 active. AID 2315, 2010; in the data active means inhibition mostly above about 28%, no sharp cut-off; inactive means mostly below about 43%; further: 0% is about no effect
Tb PYK inh: qHTS of Trypanosoma Brucei Inhibitors; pyruvate kinase (Trypanosoma brucei), Q57TT1; 0.12% of 410,000 active; TbPYK enzyme, Kinase-Glo Plus ATP luminescence, 45 min; Potency, µM (top dose mostly 76.8 µM), for inactives: at the highest dose activity, negative = inhibition, hits mostly inhibitors; further: potency means the concentration at half of the fitted maximal effect; on the % scale 0 is the no-effect control and ±100 the full control effect; nearly all actives have a fitted effect of over 50% in size
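Luminescent Kinase-Glo Plus end-point after 45 min room-temperature reaction of T. brucei pyruvate kinase started with 130 uM ADP (final). Buffer TEA 50 mM pH 7.2 with KCl, MgCl2, BSA, Tween-20; titration-based qHTS with fitted concentration-effect curves.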
FBPA Giardia inh: qHTS Assay for Inhibitors of Fructose-1,6-bisphosphate Aldolase from Giardia Lamblia; purified Giardia FBPA; AID 2451, 2010; 0.71% of 290,000 active; Potency, µM (titrated, usually from 59.6 µM), for inactives: at the highest dose activity, negative = inhibition, actives largely listed as inhibitors; A8B2U2; further: potency means the concentration at half of the fitted maximal effect; on the % scale 0 is the no-effect control and ±100 the full control effect; nearly all actives have a fitted effect of over 55% in size
Target sequence (A8B2U2 whole entry, looked up): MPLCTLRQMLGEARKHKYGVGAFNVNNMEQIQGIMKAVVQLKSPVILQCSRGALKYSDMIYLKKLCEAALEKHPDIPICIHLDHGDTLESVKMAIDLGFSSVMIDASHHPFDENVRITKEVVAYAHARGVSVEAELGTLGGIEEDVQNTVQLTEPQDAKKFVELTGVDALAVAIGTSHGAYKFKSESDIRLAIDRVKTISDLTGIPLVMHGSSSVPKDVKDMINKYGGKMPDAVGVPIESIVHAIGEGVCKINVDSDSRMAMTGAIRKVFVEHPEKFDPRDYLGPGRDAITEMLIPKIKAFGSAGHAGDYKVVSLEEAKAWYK
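Giardia FBPA (40 nM reagent) was preincubated 10 min at RT with compound (up to 57.5 uM final), then substrate plus GAPDH/TPI/NAD/arsenate coupling system with diaphorase/resazurin was added; resorufin fluorescence (525/598 nm) was read after 20 min.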
Sm TGR inh: qHTS Assay for the Inhibitors of Schistosoma Mansoni Peroxiredoxins; Potency, µM (series often up to 114 µM), for the others: at the highest dose activity change, negative = inhibition, most hits filed as inhibitors; 3% of 360,000 active; purified TGR, DTNB reduction, TNB absorbance 405 nm; Schistosoma mansoni thioredoxin glutathione reductase (TGR), Q962Y6; AID 485364, 2010; further: potency means the concentration at half of the fitted maximal effect; on the % scale 0 is the no-effect control and ±100 the full control effect; nearly all actives have a fitted effect of over 60% in size
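Kinetic colorimetric format: TGR-catalysed, NADPH-driven DTNB reduction monitored via TNB absorbance. Enzyme dispensed at 20 nM; compound exposure 15 min at room temperature before reaction start.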
Active calls of the source: *; ? = inconclusive; . = no result given; + = active, no number; ! = a repeat was not active; [ ] = remark or other dose. This excerpt belongs to a sample that is enriched for hits. Unless noted, the call rests on the fitted dose curve; in most records, active means well fitted curve in the direction sought with a large enough effect; inconclusive means small, poorly fitted or top-dose-only effect, or another doubt; inactive means no such curve, though single readings can be large; an effect the other way counts as inactive or inconclusive.

SMILES	Cycloheximide cs	LmPK inh	Shiga inhibitor	Tb PYK inh	FBPA Giardia inh	Sm TGR inh
O=C(C1=C[C@@H](c2ccccc2)C[C@@H](OCc2ccc(CO)cc2)O1)N1CCN(Cc2ccc3c(c2)OCO3)CC1	-1	3%	-3	0%	-11%	-9%
Cc1ccccc1C(=O)c1cccn1CC(=O)NCc1cccc(Cl)c1	50*	-2%	42*	-6%	12%	1%
Cc1cccc(-c2nc(C)c(CCNC(=O)c3cccs3)s2)c1	.	.	.	2%	.	-3%
Cn1cc(CCC(=O)N2CCCC(CCC(=O)NCc3ccccc3F)C2)cn1 (configuration not stated)	3	-15%	18	1%	-2%	-27%[57.1 µM]
COc1ccc(OC)c(CCNC(=O)c2cc3c(-c4ccccc4F)nn(C)c3s2)c1	.	.	.	-9%	.	4%
COc1ccc(-c2ccc(C(=O)NCc3ccc(C(F)(F)F)cc3)c3occc23)c(C)c1	.	.	.	6%	.	.
O=C(ONC(=O)C1C2C=CC(C2)C1C(=O)NOC(=O)c1ccccc1)c1ccccc1 (configuration not stated)	.	.	.	4%	.	.
COc1ccc(-n2ncc3c(NCc4ccccn4)ncnc32)cc1	50*	0%	90*	9%	-17%	-1%
O=C(Nc1nc(-c2ccccn2)cs1)c1ccc(Br)s1	10	5%	-4	-8%	?	-13%
O=C(O)c1cccc(NS(=O)(=O)c2ccc3c(c2)C(=O)c2ccccc2C3=O)c1	16*	3%	20	1%	3%	0%
O=C(Nc1cccc(-c2nn[nH]n2)c1)c1ccc(Cl)s1	-1	8%	-8	0%	?	0%
CCN(c1ccccc1)S(=O)(=O)c1ccc(OC)c(NC(=O)Cc2ccc(F)cc2)c1	.	.	.	-2%	.	-10%
CC(C)CCNC(=S)NC1CCCC1	-1	0%	-5	0%	0%	7%
O=C(NC1CCCC1)c1ccc2nc[nH]c2c1	-1	-5%	16	-1%	-5%	8%
O=C(N/N=C/C1CC=CCC1)c1ccccc1O (configuration not stated)	29*	-5%	39*	-14%	-11%	0%
COc1ccc(C2/C=C\CN(C(=O)c3ccc(C)cc3)CC(=O)N2Cc2ccc(F)cc2)cc1 (configuration not stated)	82*!	-2%	163*!	3%	3%	2%
Cc1ccc(C)c(OCC(=O)NC2CCCCCC2)c1	27*	-7%	11	-2%	.	1%
COc1ccc(NC(=O)CCS(=O)(=O)c2ccc3c(c2)CCN3C(C)=O)cc1	-3	8%	1	-6%	.	-13%
O=C(Nc1ccc(N2CCOCC2)cc1)c1cc(-n2cnnc2)ccc1Cl	-3	-1%	-3	5%	.	0%
Cc1cccc(NC(=O)c2cnc3sccn3c2=O)c1C	24*	-10%	66*	.	2%	-1%
COc1ccc(NC(=O)Nc2cccc3c2O[C@H](CN(C)C(=O)Nc2ccc4c(c2)OCO4)[C@@H](C)CN([C@H](C)CO)C3=O)cc1	.	.	.	3%	.	.
CC(OC(=O)c1cccs1)C(=O)NCc1ccco1 (configuration not stated)	-5	7%	-4	5%	1%	-5%
Cc1onc(-c2ccccc2Cl)c1C(=O)OCC(=O)c1ccc2c(c1)OCCO2	59*	1%	121*	0%	-3%	-11%
Cc1nc2ccccn2c1C(=O)N/N=C/c1ccc(F)cc1	-2	3%	49	-1%	-3%	-17%
COc1ccc(CCNC2=C(Cl)C(=O)N(CCc3ccccc3)C2=O)cc1OC	12	3%	7	-8%	-8%	-13%
SMILES	Cycloheximide cs	LmPK inh	Shiga inhibitor	Tb PYK inh	FBPA Giardia inh	Sm TGR inh
Cc1[nH]nc2c(=S)[nH]c(=O)[nH]c12	.	.	.	-15%	.	.
Cc1ccc(F)cc1CNC(=O)C1CCC(=O)N(CCc2ccccc2)C1 (configuration not stated)	9	0%	13	3%	6%	-1%
Fc1cccc(Nc2nc(Cl)nc(Cl)n2)c1	-4	-1%	33	3%	-12%	.
CCN(C(=O)CSc1nc2ccccc2n1CC(=O)N(C)C1CCCCC1)c1ccccc1	.	.	.	1%	.	-1%
COc1cccc(C(=O)NCc2ccc3[nH]c(C)cc3c2)c1	4	-5%	10	-5%	?	40µM*
CNC(=S)N1N=C(c2ccc(C)cc2)CC1c1ccc(N(C)C)cc1 (configuration not stated)	43*	4%	86	-6%	-30%	-7%
CC(=O)c1sc(-c2cccc(Cl)c2)nc1C	20*	-6%	49	2%	4%	-2%
CCN1/C(=C2\OC(=S)N(C)C2=O)Sc2ccccc21	14*	1%	40*	1%	3%	7%
Cc1ccc(-n2ncc(Cl)c2C(=O)NC2CC2)cc1	49*	-13%	93*	-10%	1%	9%
N#CCC(=O)N/N=C/c1ccccc1Cl	4	2%	25	3%	2%	-7%
Cc1cc(SCC(=O)c2cccs2)n2nc(C)c(-c3ccccc3)c2n1	39*	4%	39*	-16%	?	4%
S=C(Nc1ccccc1)N1N=CCC1c1ccccc1 (configuration not stated)	26*	-1%	78*	-8%	-11%	4%
N#Cc1cc2cc3c(cc2nc1SCC(=O)N1CCCC1)OCCO3	19	2%	51*	3%	-9%	-14%
O=C1c2ccccc2NC(c2ccccn2)N1c1ccc(Cl)cc1 (configuration not stated)	31*	-1%	71*	-4%	-10%	0%
COc1ccc(N2C(=O)NC(=O)/C(=C/c3ccc4c(c3)Cc3ccccc3-4)C2=O)cc1	29*	-4%	34	.	-13%	?
NC(=S)Nc1nccc(-c2cccs2)n1	41*	-2%	61*	0%	3%	-5%
CCCN1CCCC(c2cccc(S(C)(=O)=O)c2)C1 (configuration not stated)	-5	.	30	.	-1%	.
CC(=O)NC(=S)Nc1ccc(-c2nc3ccc(C)cc3s2)cc1	27*	-7%	80*	1%	0%	6%
COc1ccc(C2CC(=O)N3CN(C4CCCCC4)CSC3=C2C#N)cc1 (configuration not stated)	.	.	.	22µM*	.	7.9µM*
COc1ccc(C(=O)COC(=O)c2cc(-c3ccccc3)nc3c(C)cccc23)cc1	.	.	.	-10%	.	-6%
Cc1nc(N2CCOCC2)c2nc(-c3ccccc3)n(CC3CCN(C)CC3)c2n1	.	.	.	.	-6%	.
CCCCN1C(=O)C(=O)N(CC(=O)Nc2ccccc2C(=O)OCC)C1=O	5	-8%	-2	4%	8%	10%

Screens from PubChem.
